# Data published in PubChem BioAssay.
# Active and inactive are the calls of the source.
# How the values were obtained:
# [1] = test system: Plasmodium falciparum Sir2 (PF13_0152, Sir2A); test: Plasmodium falciparum Sir2A binding compounds – biochemical, small-molecule microarray, 635 nm fluorescence, primary screen (AID 1098); conditions: fluorescence 635 nm, higher = more signal;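 note: score merges spot fluorescence intensity with its signal-to-noise ratio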
# [2] = probe aDKK1 binding to arrayed compounds – biochemical, biotinylated probe, 635/667 nm fluorescence, primary screen (AID 1099); conditions: small-molecule microarray, higher = more signal;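 note: score merges 667nm spot fluorescence with signal to noise across triplicate slides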
# [3] = probe aCHRDL2 binding to arrayed compounds – biochemical, biotinylated probe, 635/667 nm fluorescence, primary screen (AID 1100); conditions: small-molecule microarray, higher = more signal
# [4] = change in splice reporter luminescence, either direction, cell-based, HEK293, spliceosome inhibition project, primary screen (AID 1101); conditions: HEK293 splicing luciferase reporter, 24 h, higher = more signal, called active from +8 up or from −8 down;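 note: HEK293 cells carrying a splicing-competent luciferase reporter gene; test concentration not given here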
# [5] = target: Fibroblast growth factor 10 (Homo sapiens) (UniProt O15520); test: compounds binding fibroblast growth factor 10 – biochemical, small-molecule microarray, 635 nm fluorescence, primary screen (AID 1102); conditions: FGF10 binding, fluorescence 635 nm, higher = more signal
# [6] = test system: glycogen synthase kinase-3 (GSK3A per assay name; protocol says GSK3B); test: compounds binding glycogen synthase kinase-3 – biochemical, small-molecule microarray, 635 nm fluorescence, GSK3A, primary screen (AID 1103); conditions: fluorescence 635 nm, higher = more signal; note: the record names both GSK3A and GSK3B
# [7] = target: Epidermal growth factor receptor (Homo sapiens) (UniProt P00533); test: compounds binding epidermal growth factor receptor – biochemical, small-molecule microarray, 635 nm fluorescence, primary screen (AID 1104); conditions: EGFR binding, higher = more signal;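 note: score merges 667 nm emission intensity with spot signal to noise over triplicate slides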
# [8] = target: Follistatin-related protein 3 (Homo sapiens) (UniProt O95633); test: compounds binding follistatin-related protein 3 – biochemical, small-molecule microarray, 635 nm fluorescence, primary screen (AID 1105); conditions: FSTL3 binding, higher = more signal;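 note: score merges emission near 667 nm and signal to noise per printed spot across three slides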
# [9] = target: Dickkopf-related protein 1 (Homo sapiens) (UniProt O94907); test: small molecules binding DKK1 protein – biochemical, small-molecule microarray, 635 nm fluorescence scan, primary screen (AID 1106); conditions: higher = more signal;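 note: score merges emission near 667 nm with signal to noise over three replicate slides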
# [10] = test system: Inhibin beta A chain (activin A); test: small molecules binding activin A – biochemical, small-molecule microarray, 635 nm fluorescence scan, primary screen (AID 1107); conditions: INHBA, higher = more signal;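 note: mouse activin A protein probed at 4.33 µg/mL on printed slides; score merges bound-protein fluorescence near 667 nm with spot signal-to-noise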
# [11] = test system: Human papillomavirus type 1a protein E7 (residues 44-93); test: small molecules binding HPV E7 44-93 – biochemical, small-molecule microarray, residues 44-93, 635 nm fluorescence, primary screen (AID 1108); conditions: fluorescence 635 nm, higher = more signal;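 note: E7 fragment applied at 1 µg/mL in TBST for 1 h at 4 C; score combines spot fluorescence with its signal to noise ratio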
# [12] = hepatitis C replication reporter changes, two-sided – Huh7 cells, luciferase reporter, HCV replication inhibitor project, primary screen (AID 1109); conditions: Huh7 HCV replicon luciferase reporter, 48 h; higher = more signal;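 note: huh7 hepatoma cells harbouring a luciferase neomycin HCV replicon reporter; luciferase luminescence as measure of HCV replicon replication; test concentration not given here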
# [13] = target: Left-right determination factor 2 (Homo sapiens) (UniProt O00292); test: small molecules binding LEFTY2 protein – biochemical, small-molecule microarray, 635 nm fluorescence scan, primary screen (AID 1110); conditions: higher = more signal
# [14] = target: Calmodulin-1 (Homo sapiens) (UniProt P0DP23); test: small molecules binding calmodulin-1 with EGTA – biochemical, small-molecule microarray, Cy5-labelled CALM1, profiling panel (AID 1111); conditions: Cy5-CALM1 binding fluorescence, higher = more signal;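 note: labelled calmodulin applied in Tris saline Tween buffer holding calcium plus EGTA and DTT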
# [15] = target: Calmodulin-1 (Homo sapiens) (UniProt P0DP23); test: small molecules binding Ca-loaded calmodulin-1 – biochemical, small-molecule microarray, Cy5-labelled CALM1, plus calcium, artefact control for SMM control-protein annotation, profiling panel (AID 1112); conditions: Cy5-CALM1 binding fluorescence, higher = more signal;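 note: score merges spot fluorescence with signal to noise from triplicate slides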
# [16] = probe aWnt5a binding to arrayed compounds – biochemical, biotinylated probe, 635/667 nm fluorescence, primary screen (AID 1113); conditions: small-molecule microarray, higher = more signal;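 note: score merges 667 nm fluorescence intensity with signal-to-noise per printed feature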
# [17] = probe aShh binding to arrayed compounds – biochemical, biotinylated probe, 635/667 nm fluorescence, primary screen (AID 1114); conditions: small-molecule microarray, higher = more signal;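 note: probe is biotin-labelled aShh protein from a stem cell growth factor screen; measures binding of labelled protein to compounds printed on the slide; score merges feature fluorescence at 667 nm with signal-to-noise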
# [18] = probe aNog binding to arrayed compounds – biochemical, biotinylated probe, 635/667 nm fluorescence, primary screen (AID 1115); conditions: small-molecule microarray, higher = more signal;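 note: probe is biotinylated aNog protein used at 0.15 µg/mL for 1 h at 4 C; z-score combines 667 nm fluorescence of each spot with its signal to noise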
# [19] = target: Torsin-1A-interacting protein 1 (Homo sapiens) (UniProt Q5JTV8); test: compound microarray binding of lysate hLAP1 – cell lysate, small-molecule microarray, COS7 lysate, 635/667 nm fluorescence, primary screen (AID 1116); conditions: 635 nm fluorescence, higher = more signal
# [20] = target: Alpha-bungarotoxin (Bungarus multicinctus) (UniProt P60615); test: compounds binding labelled alpha-BTX control protein – biochemical, small-molecule microarray, Alexa647 label, 635/667 nm fluorescence, artefact control for SMM control protein annotation, profiling panel (AID 1117); conditions: alpha-BTX-A647 binding fluorescence, higher = more signal
# Chain of Alpha-bungarotoxin (Bungarus multicinctus) (P60615 whole entry, looked up): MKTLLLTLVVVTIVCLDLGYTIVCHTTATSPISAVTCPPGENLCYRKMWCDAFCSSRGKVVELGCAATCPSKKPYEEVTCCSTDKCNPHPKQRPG
# Chain of Epidermal growth factor receptor (Homo sapiens) (P00533 whole entry, looked up): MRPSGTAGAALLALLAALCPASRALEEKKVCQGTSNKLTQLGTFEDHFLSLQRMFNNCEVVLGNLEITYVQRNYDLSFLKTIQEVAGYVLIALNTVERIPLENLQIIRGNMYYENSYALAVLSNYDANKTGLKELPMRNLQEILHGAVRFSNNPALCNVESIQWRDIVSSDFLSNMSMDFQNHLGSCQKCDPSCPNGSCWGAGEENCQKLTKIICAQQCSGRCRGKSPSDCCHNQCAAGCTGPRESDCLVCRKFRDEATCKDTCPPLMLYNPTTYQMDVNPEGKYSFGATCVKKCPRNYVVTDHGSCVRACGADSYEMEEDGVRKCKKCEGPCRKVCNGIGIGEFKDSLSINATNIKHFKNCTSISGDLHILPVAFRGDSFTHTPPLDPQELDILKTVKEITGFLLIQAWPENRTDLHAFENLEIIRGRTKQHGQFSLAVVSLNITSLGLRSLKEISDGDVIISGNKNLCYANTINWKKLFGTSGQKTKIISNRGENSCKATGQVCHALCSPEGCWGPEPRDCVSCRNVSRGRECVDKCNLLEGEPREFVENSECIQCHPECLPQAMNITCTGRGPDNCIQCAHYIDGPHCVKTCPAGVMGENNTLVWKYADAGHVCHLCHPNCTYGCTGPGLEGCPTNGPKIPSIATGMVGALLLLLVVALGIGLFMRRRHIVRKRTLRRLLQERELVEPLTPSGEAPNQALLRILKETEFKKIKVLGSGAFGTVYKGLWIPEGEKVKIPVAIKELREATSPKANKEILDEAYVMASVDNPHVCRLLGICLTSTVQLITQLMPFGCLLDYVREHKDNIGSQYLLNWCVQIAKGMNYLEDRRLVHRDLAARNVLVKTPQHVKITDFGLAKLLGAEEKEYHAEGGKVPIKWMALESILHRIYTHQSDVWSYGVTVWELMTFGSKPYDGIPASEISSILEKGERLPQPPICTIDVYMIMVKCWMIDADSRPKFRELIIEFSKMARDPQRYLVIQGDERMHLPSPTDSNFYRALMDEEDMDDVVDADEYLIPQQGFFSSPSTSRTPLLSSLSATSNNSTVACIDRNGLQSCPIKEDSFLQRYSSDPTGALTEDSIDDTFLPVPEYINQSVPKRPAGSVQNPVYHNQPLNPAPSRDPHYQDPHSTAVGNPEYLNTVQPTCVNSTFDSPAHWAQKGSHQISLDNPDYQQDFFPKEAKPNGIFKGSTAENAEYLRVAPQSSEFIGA
# Chain of Left-right determination factor 2 (Homo sapiens) (O00292 whole entry, looked up): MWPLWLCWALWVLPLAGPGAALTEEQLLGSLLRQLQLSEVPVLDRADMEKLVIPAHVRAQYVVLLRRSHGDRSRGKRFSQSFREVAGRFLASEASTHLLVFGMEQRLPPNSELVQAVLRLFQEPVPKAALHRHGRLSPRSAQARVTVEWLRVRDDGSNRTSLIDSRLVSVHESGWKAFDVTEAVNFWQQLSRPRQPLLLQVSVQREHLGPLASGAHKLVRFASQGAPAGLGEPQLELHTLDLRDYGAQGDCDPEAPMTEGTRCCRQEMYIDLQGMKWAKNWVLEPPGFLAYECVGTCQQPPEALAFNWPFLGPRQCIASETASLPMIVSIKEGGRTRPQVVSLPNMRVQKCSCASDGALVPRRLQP
# Chain of Follistatin-related protein 3 (Homo sapiens) (O95633 whole entry, looked up): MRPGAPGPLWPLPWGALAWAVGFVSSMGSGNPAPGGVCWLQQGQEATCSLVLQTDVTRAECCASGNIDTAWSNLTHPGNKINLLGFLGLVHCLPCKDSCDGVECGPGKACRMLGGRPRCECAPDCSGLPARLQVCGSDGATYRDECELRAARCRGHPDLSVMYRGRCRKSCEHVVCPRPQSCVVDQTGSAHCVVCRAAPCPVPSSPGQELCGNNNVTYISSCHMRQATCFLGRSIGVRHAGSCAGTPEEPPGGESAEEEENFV
# Chain of Fibroblast growth factor 10 (Homo sapiens) (O15520 whole entry, looked up): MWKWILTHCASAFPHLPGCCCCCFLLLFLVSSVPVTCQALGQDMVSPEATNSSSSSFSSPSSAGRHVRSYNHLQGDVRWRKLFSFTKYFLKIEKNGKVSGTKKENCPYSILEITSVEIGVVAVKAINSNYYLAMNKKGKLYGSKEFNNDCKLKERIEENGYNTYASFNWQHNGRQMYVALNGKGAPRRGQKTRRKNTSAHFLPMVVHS
# Chain of Dickkopf-related protein 1 (Homo sapiens) (O94907 whole entry, looked up): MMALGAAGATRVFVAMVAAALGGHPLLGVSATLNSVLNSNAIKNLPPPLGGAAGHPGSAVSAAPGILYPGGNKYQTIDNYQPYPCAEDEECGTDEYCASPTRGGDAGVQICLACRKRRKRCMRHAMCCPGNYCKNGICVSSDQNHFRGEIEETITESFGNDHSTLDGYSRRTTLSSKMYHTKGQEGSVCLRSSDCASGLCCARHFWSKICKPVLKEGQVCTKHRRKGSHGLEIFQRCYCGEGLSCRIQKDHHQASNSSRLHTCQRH
# Chain of Torsin-1A-interacting protein 1 (Homo sapiens) (Q5JTV8 whole entry, looked up): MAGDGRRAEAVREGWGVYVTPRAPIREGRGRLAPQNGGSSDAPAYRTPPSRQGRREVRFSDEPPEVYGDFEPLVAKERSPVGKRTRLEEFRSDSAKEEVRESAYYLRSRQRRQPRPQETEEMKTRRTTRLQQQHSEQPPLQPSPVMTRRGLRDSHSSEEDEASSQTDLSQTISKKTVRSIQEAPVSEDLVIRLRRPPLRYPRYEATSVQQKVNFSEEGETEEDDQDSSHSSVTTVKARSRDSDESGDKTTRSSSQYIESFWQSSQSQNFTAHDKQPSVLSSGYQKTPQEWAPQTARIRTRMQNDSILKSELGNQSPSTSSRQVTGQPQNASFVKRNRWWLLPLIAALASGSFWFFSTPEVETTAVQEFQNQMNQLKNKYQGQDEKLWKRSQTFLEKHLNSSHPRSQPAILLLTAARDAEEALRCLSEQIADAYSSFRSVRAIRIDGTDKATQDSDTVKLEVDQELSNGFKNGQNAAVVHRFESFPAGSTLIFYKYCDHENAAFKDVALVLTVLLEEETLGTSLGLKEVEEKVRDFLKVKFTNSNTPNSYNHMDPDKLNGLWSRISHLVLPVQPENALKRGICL
SMILES,composite z-score [1],composite z-score [2],composite z-score [3],z-score [4],composite z-score [5],composite z-score [6],composite z-score [7],composite z-score [8],composite z-score [9],composite z-score [10],composite z-score [11],z-score [12],composite z-score [13],composite z-score [14],composite z-score [15],composite z-score [16],composite z-score [17],composite z-score [18],composite z-score [19],composite z-score [20]
CCCN1C(=O)[C@]2(CCS(=O)(=O)c3ccccc3)N=C(c3ccc(OCCCO)cc3)O[C@@H]2c2ccccc21,1.19,0.0947,0.766,-0.707 (inactive),0.533,1.32,0.0338,1.05,0.125,0.916,1.42,-2.49,0.16,3.15,-0.0613,-0.0643,0.0893,-0.153,1.74,1.14
COCCCNC(=O)C1N=C(c2ccc(OCCCO)cc2)N(c2ccccc2)O1 (stereo not given),0.87,0.0045,0.203,-0.27 (inactive),1.3,0.781,0.241,0.784,0.383,-0.6,1.41,-1.46,0.382,1.08,0.131,-0.0286,-0.0035,0.752,0.477,0.649
CC(C)(C)OC(=O)CC[C@@]1(C(=O)NCC(O)CO)N=C(c2ccc(OCCCO)cc2)O[C@@H]1c1ccccc1N=[N+]=[N-] (stereo not given in full),1.72,0.836,1.15,-0.764 (inactive),1.36,-0.454,-0.468,0.114,0.311,0.906,1.47,0.0173,-0.586,1.67,0.414,0.0279,0.13,1.71,2.29,1.6
Cc1ccc(S[C@]2(C(=O)NCCN3CCOCC3)CC(=O)N(Cc3ccccc3)[C@@H]2c2ccc(CO)cc2I)cc1,1.41,0.361,1.11,-1.88 (inactive),-1.61,-1.12,-1.72,-1.24,-1.51,0.476,0.0104,-3.12,-0.601,-0.318,-0.431,-0.124,-0.17,0.0323,-0.914,-1.07
COCCOC(=O)N1C(=O)[C@@]2(c3cc(C#Cc4ccc(OC)cc4)ccc31)[C@H](c1ccc(O)cc1)N1[C@H](c3ccccc3)[C@H](c3ccccc3)OC(=O)[C@H]1[C@@H]2C(=O)NC[C@H](O)c1ccccc1,1.47,-0.0755,-0.378,-1.68 (inactive),1.42,1.31,0.769,1.4,0.811,0.113,1.44,-2.2,0.598,1.18,-0.209,0.0809,0.692,-0.467,0.681,1.54
C=C/C=C/[C@H]1C(=C)CN([C@@H](Cc2ccccc2)C(=O)OC)[C@@H]1[C@H](O)Cc1ccccc1,-0.181,-0.167,0.44,1.04 (inactive),-0.557,-0.546,-1.23,-0.542,-0.306,0.97,-0.784,-0.331,-1.09,-0.679,-1.1,-0.129,-0.138,-0.0624,-0.207,-0.217
CC(C)N1C(=O)c2ccccc2[C@](C)(C(=O)NCc2ccccc2)[C@@H]1c1ccc(CO)cc1,0.758,0.234,0.849,0.0799 (inactive),-0.44,-0.329,-0.587,-0.615,-1.16,0.288,-0.375,0.0554,-1,-0.742,-0.514,-0.0735,-0.19,-0.141,1.13,-0.491
COCC(=C=CC[C@@H](O)c1ccccc1OCCO)C[C@@H](O)c1cc(Cl)cc(Cl)c1O,0.781,-0.174,-0.607,-0.458 (inactive),1.23,1.28,0.334,1.23,0.317,0.495,1.44,-2.21,0.635,0.362,-0.534,-0.126,-0.14,-0.0863,0.704,0.792
CCOC(=O)C1=CCC(c2ccc(C)cc2)N(S(=O)(=O)c2ccc(C)cc2)C1 (stereo not given),0.751,0.524,0.845,-0.688 (inactive),0.129,0.301,-0.136,0.058,0.0296,1.42,1.12,-0.905,0.175,0.367,0.172,-0.0226,-0.0977,0.542,0.81,1.15
Cc1ccc(S[C@]2(C(=O)NCCN3CCOCC3)CC(=O)N(Cc3ccccc3Cl)[C@@H]2c2ccc(CO)cc2)cc1,0.588,-0.123,0.841,-1.38 (inactive),1,-1.4,-0.342,-0.51,-0.844,0.425,1.02,-0.815,-0.989,-0.343,0.148,-0.12,-0.0035,-0.339,0.733,-0.146
CN1C(=O)C2C=CC(C(O)c3cc(C(F)(F)F)cc(C(F)(F)F)c3)N(N3CCCCC3)C2C1=O (stereo not given),0.567,0.853,1.01,0.139 (inactive),0.246,-0.0883,-0.448,0.0198,-0.722,0.291,1.24,-0.353,-0.599,1.34,0.769,0.0775,0.42,1.15,0.287,0.49
